Test results as given in PubChem BioAssay (NCATS).
Results filed as inconclusive are left out. Unmarked numbers belong to inactive results. The source made the active and inactive calls. Calls follow the shape of the dose curve; as a rule, active = well fitted inhibition curve with a large enough effect; inconclusive = small, poorly fitted or top-dose-only effect; inactive = flat fitted curve, though single readings scatter.

System: KB-3-1
Test: Cytotoxic Profiling of Annotated Libraries Using Quantitative High-Throughput Screening (AID 1296008); also: nearly all actives have a fitted effect of over 60% in size
Settings: Five cell lines viability, CellTiter-Glo ATP luminescence, 48-72 h; max response: stronger effect = lower value
How it was run: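 Compounds were pin-transferred onto cells and incubated 48 or 72 hr at 37 degree Celsius, 95% humidity. CellTiter-Glo was added, plates sat 10 min at room temperature, then ATP-coupled luminescence was imaged as the viability read-out.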
% is scaled to controls: 0 for no effect and ±100 for the full control effect; potency is read from the fitted curve at half-maximal effect.

Compared with `O=C/C=C/c1ccccc1`, `CCC1(c2ccccc2)C(=O)NC(=O)NC1=O` is lower in max response: 17.4% for the first, 3.43% for the second.

First: CCC(C)(S(=O)(=O)CC)S(=O)(=O)CC
Second: C#CCN1CC(=O)N(COC(=O)C2C(C=C(C)C)C2(C)C)C1=O (centres undefined)
The max response of the first is lower: -12.7% for the first, -3.38% for the second.

First: CC1CCC(C(C)C)C(OC(=O)c2ccccc2N)C1 (centres undefined)
Second: C[C@@H]1[C@@H]2Cc3ccc(O)cc3[C@@]1(C)CCN2CC1CC1
The max response of the first is higher: 24.6% for the first, -3.25% for the second.

Going from `CCC/C=C/C=C/C(=O)O[C@H]1/C(=C/C(=O)OC)C[C@H]2C[C@H]([C@@H](C)O)OC(=O)C[C@H](O)C[C@@H]3C[C@H](OC(C)=O)C(C)(C)[C@](O)(C[C@@H]4C/C(=C/C(=O)OC)C[C@H](/C=C/C(C)(C)[C@]1(O)O2)O4)O3` to `C[C@H]1CC[C@@H]2[C@@H](C)[C@H]3[C@H](C[C@H]4[C@@H]5CC=C6CC(O[C@@H]7O[C@H](CO)[C@H](O)[C@H](O[C@@H]8O[C@H](CO)[C@@H](O)[C@H](O)[C@H]8O)[C@H]7O[C@H]7O[C@@H](C)[C@H](O)[C@@H](O)[C@H]7O)CC[C@]6(C)[C@H]5CC[C@]34C)N2C1` (some centres undefined), the max response rises from 0.184% to 48.6%.

Compared with `CCNC1(c2cccs2)CCCCC1=O` (centres undefined), `CCCCNCC(O)c1ccc(O)cc1` (centres undefined) is higher in max response: -6.94% for the first, 13.7% for the second.

Going from `N#CC1(N2CCCCC2)CCCCC1` to `F/C(COc1ccc2c(c1)[nH]c1ccccc12)=C1/CN2CCC1CC2`, the max response falls from 9.38% to -8.12%.

Compared with `ClC=C(Cl)Cl`, `OC[C@@H](O)[C@H]1O[C@@H]2O[C@H](C(Cl)(Cl)Cl)O[C@@H]2[C@H]1O` is higher in max response: -14.2% for the first, 3.48% for the second.

First: C[C@@H](CO)NC(=O)[C@@H]1C=C2c3cccc4[nH]cc(c34)C[C@H]2N(C)C1
Second: NCC(O)c1cccc(O)c1 (centres undefined)
The max response of the first is higher: 1.7% for the first, 1.34% for the second.

Molecule `CCC1C(C)=NN=C(c2ccc(OC)c(OC)c2)c2cc(OC)c(OC)cc21` (centres undefined) has a max response of 11.4%.

For `CC(=O)O[C@H]1C[C@H](O[C@H]2[C@@H](O)C[C@H](O[C@H]3[C@@H](O)C[C@H](O[C@H]4CC[C@@]5(C)[C@H](CC[C@@H]6[C@@H]5C[C@@H](O)[C@]5(C)[C@@H](C7=CC(=O)OC7)CC[C@]65O)C4)O[C@@H]3C)O[C@@H]2C)O[C@H](C)[C@H]1O[C@@H]1O[C@H](CO)[C@@H](O)[C@H](O)[C@H]1O`, the Potency was 164 nM (active).
`CC(=O)O[C@H]1C[C@H](O[C@H]2[C@@H](O)C[C@H](O[C@H]3[C@@H](O)C[C@H](OC4CC[C@@]5(C)[C@H](CC[C@@H]6[C@@H]5CC[C@]5(C)[C@@H](C7=CC(=O)OC7)CC[C@]65O)C4)O[C@@H]3C)O[C@@H]2C)O[C@H](C)[C@H]1O[C@@H]1O[C@H](CO)[C@@H](O)[C@H](O)[C@H]1O` (some centres undefined) was tested, and the Potency was 206 nM (active).
